Experimental data reported in PubChem BioAssay (Tox21).
Active and inactive are the calls of the source. Calls come from the whole dose curve; as a rule, active = well fitted cell-killing curve with a large enough effect in the repeat runs; inconclusive = weak or mixed curves, or effect the other way; inactive = flat fitted curve, though single readings scatter.

assay: qHTS assay to identify small molecule HDAC inhibitors - cell viability counter screen (AID 1259365); conditions: HCT-116 viability, CellTiter-Glo ATP luminescence, 2 h; series mostly up to 92.4 µM; note: nearly all actives have a fitted effect of over 50% in size
Outline: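 Viability readout: CellTiter-Glo luminescence. Wild-type HCT-116 cells, 2hr compound treatment following overnight attachment at 37 C.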
% is set by controls: 0 for no effect and ±100 for the full control effect.

Row | Structure (SMILES) | activity change, negative = cytotoxicity | outcome
1 | Nc1ccc(/C=C/c2ccc(N)cc2S(=O)(=O)O)c(S(=O)(=O)O)c1 | 0.175% [at 0.349 µM] (inactive) | –
2 | CC(C)C(=O)c1ccccc1 | – | inactive
3 | C=C(C)C(=O)OC | – | inactive
4 | O=S1(=O)CCCC1 | – | inactive
5 | CO/N=C(/C(=O)N[C@@H]1C(=O)N2C(C(=O)O)=C(Cn3nnc(C)n3)CS[C@H]12)c1csc(N)n1 | – | inactive
6 | NC(=O)NC(=O)Cc1ccccc1 | – | inactive
7 | C=C(C)[C@@H]1CC[C@@H](C)C[C@@H]1O | – | inactive
8 | OC[C@@H](O)[C@H](O)[C@@H](O)[C@@H](O)CO | – | inactive
9 | CCC(C)(CCC(C)C)C(=O)[O-].CCC(C)(CCC(C)C)C(=O)[O-].[Zn+2] (stereo unspecified) | – | inactive
10 | CN=C(NC#N)NCCSCc1csc(N=C(N)N)n1 | – | inactive
11 | C=C[Si](C)(C)O[Si](C)(C)C=C | – | inactive
12 | NC(=O)C1(N2CCCCC2)CCN(CCCC(=O)c2ccc(F)cc2)CC1 | – | inactive
13 | O=S(=O)(O)CCO | – | inactive
14 | Cc1cccc(C(=O)O)c1[N+](=O)[O-] | – | inactive
15 | C=CCOc1c(Br)cc(C(C)(C)c2cc(Br)c(OCC=C)c(Br)c2)cc1Br | – | inactive
16 | CCC1Nc2cc(Cl)c(S(N)(=O)=O)cc2S(=O)(=O)N1 (stereo unspecified) | – | inactive
17 | C=CCOCC(CO)(COCC=C)COCC=C | – | inactive
18 | C=CCOCC(O)CCl (stereo unspecified) | – | inactive
19 | Cc1cc(O)c2c(c1)C(=O)c1cccc(O)c1C2=O | – | inactive
20 | CO[Si](CCCS)(OC)OC | – | inactive
21 | CCCCC(CC)COC(=O)c1ccccc1 (stereo unspecified) | – | inactive
22 | CC(C)SCc1ccco1 | – | inactive
23 | CCNC(=O)NCCCOc1cccc(CN2CCCCC2)c1 | – | inactive
24 | CCC(=O)c1ccc(O)cc1 | – | inactive
25 | CCCCCC1CCCC(=O)O1 (stereo unspecified) | – | inactive
26 | Cc1cc(C)cc([N+](=O)[O-])c1 | – | inactive
